Data taken from PubChem BioAssay (Tox21).
Active and inactive are the calls of the source. Calls come from the whole dose curve.
% is set by controls: 0 for no effect and ±100 for the full control effect.

These compounds were tested against Thyrotropin-releasing hormone receptor (Homo sapiens) (UniProt P34981) (assay: qHTS assay to identify small molecule agonists of the thyrotropin-releasing hormone receptor (TRHR) signaling pathway (AID 1346891;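 note: HEK293 cells expressing TRHR with calcium dye readout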)). Conditions: TRHR-HEK293 calcium fluorescence, agonist mode; series mostly up to 57.6 µM; activation: at the top concentration.
Sequence of Thyrotropin-releasing hormone receptor (Homo sapiens) (P34981 whole entry, looked up): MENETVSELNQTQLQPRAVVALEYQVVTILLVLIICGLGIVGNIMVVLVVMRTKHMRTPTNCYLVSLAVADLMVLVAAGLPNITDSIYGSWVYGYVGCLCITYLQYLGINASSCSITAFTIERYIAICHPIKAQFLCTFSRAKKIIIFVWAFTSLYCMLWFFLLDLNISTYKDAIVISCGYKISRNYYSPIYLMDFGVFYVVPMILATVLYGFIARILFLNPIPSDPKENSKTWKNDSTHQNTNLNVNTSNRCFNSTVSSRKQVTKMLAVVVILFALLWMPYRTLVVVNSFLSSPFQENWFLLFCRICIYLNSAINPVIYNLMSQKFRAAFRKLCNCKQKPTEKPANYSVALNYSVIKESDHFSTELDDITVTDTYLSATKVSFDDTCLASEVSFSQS
Source text: National Center for Advancing Translational Sciences [NCATS] NIH Chemical Genomics Center [NCGC] U.S. Environmental Protection Agency [EPA] National Institutes of Environmental Health Sciences [NIEHS] National Toxicology Program [NTP] Assay overview: Thyrotropin-releasing hormone (TRH) receptor (TRHR) is a G-protein-coupled receptor which binds the tripeptide thyrotropin releasing hormone. TRHR is found in the brain and, when bound by TRH, acts (through phospholipase C) to increase intracellular inositol trisphosphate. It plays a crucial role in the anterior pituitary where it controls the synthesis and secretion of thyroid stimulating hormone and prolactin. The TRHR-Hek293 assay is a cell-based assay, and it has the potential to screen G protein-coupled receptors. A compound/drug can either activate (agonist) or suppress (antagonist) GPCRs that can be monitored by levels of intracellular calcium. Using this assay, the Tox21 10K compound library was screened to identify potential TRHR agonists.
Assay Protocol Summary: The TRHR-Hek293 cells were dispensed at 1500cells/4uL/well in 1536-well black-clear bottom plates using a Multidrop dispenser. After the assay plates were incubated at a 37 C/5% CO2 incubator for 18 hours, 4 uL of Dye-Loading Solution was added to each well. The plates were incubated at 37 C for 2 hours. For agonist mode, 23 nL of compounds dissolved in DMSO, positive controls or DMSO only was transferred to the assay plate by a pin tool. The fluorescence intensity in the plates was measured using FDSS 7000EX kinetic plate reader for 3 min at 1 sec intervals. Each test compound was measured at 15 concentrations and in triplicates.
`NC(=O)COCCN1CCN(C(c2ccccc2)c2ccc(Cl)cc2)CC1` (stereo not given) was tested, and the “activation” value was 0.266% [at 26.5 µM] (inactive).
For `C[C@@H]1CCN(C(=O)[C@H](CCCN=C(N)N)NS(=O)(=O)c2cccc3c2NC[C@H](C)C3)[C@@H](C(=O)O)C1`, the “activation” value was -0.0349% [at 26.5 µM] (inactive).
In the case of `CCCCCCCCCCCCCC=O`, the activation is reported as 0.0389% [at 5.23 µM] (inactive).
`CC(=O)CC(C)(C)C1CCCCC1` was tested, and the “activation” value was -0.0625% (inactive).
In the case of `CS(=O)(=O)O`, the “activation” value is reported as -0.273% (inactive).
For `CCCCCCCCS(=O)(=O)Cl`, the “activation” value was 0.0281% (inactive).
In the case of `CCCC(=O)O[C@]1(C(=O)CO)CC[C@H]2[C@@H]3CCC4=CC(=O)CC[C@]4(C)[C@H]3[C@@H](O)C[C@@]21C`, the “activation” value is reported as 0.729% [at 26.5 µM] (inactive).
In the case of `COC(=O)CCSCCC(=O)OC`, the “activation” value is reported as -0.0093% (inactive).
`CCCCOCCOCCOCc1cc2c(cc1CCC)OCO2` was tested, and the outcome was “inactive”.
For `CC(=O)OC/C=C(\C)CC/C=C(\C)CCC=C(C)C`, the outcome was “inactive”.
For `O=C(O)CCCc1ccccc1`, the “activation” value was -0.0761% [at 26.5 µM] (inactive).
`CC(C)CNCC(C)C` was tested, and the “activation” value was -0.148% (inactive).
With `CC(C)=CCCC(C)CC(=O)O` (stereo not given) the “activation” value was -0.0094% (inactive).
In the case of `O=C(O)CCCl`, the “activation” value is reported as -0.0674% (inactive).
`CN1C(=O)N(C)C(O)C1O` (stereo not given) was tested, and the “activation” value was -0.453% (inactive).
For `CC(C[N+](C)(C)C)OC(N)=O` (stereo not given), the “activation” value was 13.3% [at 26.5 µM] (inactive).
With `O=C1CCCN1C1CCCCC1` the “activation” value was 0.0851% (inactive).
With `CN1CCCC1` the “activation” value was -0.68% (inactive).
With `COC(=O)[C@@H](N)Cc1ccc(O)c(O)c1` the “activation” value was -0.805% [at 26.5 µM] (inactive).
With `C=C(C)CS(=O)(=O)O` the “activation” value was -0.755% (inactive).
`COCCCOCCCOC` was tested, and the “activation” value was 0.0724% (inactive).
With `CN1CCN(c2cc3c(cc2F)c(=O)c(C(=O)O)cn3-c2ccc(F)cc2)CC1` the “activation” value was -0.382% [at 26.5 µM] (inactive).
`O=C(O)c1ccccc1OP(=O)(O)O` was tested, and the “activation” value was 0.908% [at 26.5 µM] (inactive).
With `Cc1ccc(Cl)cc1Cl` the “activation” value was 0.187% (inactive).
In the case of `O=C[C@H](O)[C@@H](O)[C@H](O)[C@H](O)CO`, the “activation” value is reported as -0.0924% (inactive).
`CC(C)(C)c1ccc(O)c(O)c1` was tested, and the outcome was “inactive”.
`N[C@H](C(=O)O)c1ccc(O)cc1` was tested, and the activation was 0.371% [at 11.8 µM] (inactive).
In the case of `N[C@H]1CN(c2c(F)cc3c(=O)c(C(=O)O)cn(C4C[C@H]4F)c3c2Cl)CC12CC2` (stereo not given in full), the “activation” value is reported as 0.0442% [at 26.5 µM] (inactive).
In the case of `COc1cc(C(=O)N2CCCCCCC2)cc(OC)c1OC`, the “activation” value is reported as -0.228% [at 26.5 µM] (inactive).
In the case of `O=C1CC2CC1C1CCCC21` (stereo not given), the “activation” value is reported as 0.0985% (inactive).
For `COC(=O)CC(C)=O`, the “activation” value was -0.0046% (inactive).
With `CCN(Cc1ccncc1)C(=O)C(CO)c1ccccc1` (stereo not given) the “activation” value was 0.938% [at 26.5 µM] (inactive).
In the case of `O=c1cc(CO)occ1O`, the “activation” value is reported as -0.106% [at 26.5 µM] (inactive).
For `OCCCC1CCCCC1`, the “activation” value was 0.0542% (inactive).
For `C[C@H](NC(CCc1ccccc1)C(=O)O)C(=O)N1CCC[C@H]1C(=O)O` (stereo not given in full), the “activation” value was -0.437% [at 26.5 µM] (inactive).
For `O=C(O)Cc1ccc(CCNS(=O)(=O)c2ccc(Cl)cc2)cc1`, the “activation” value was -0.176% [at 26.5 µM] (inactive).
`CC(=O)c1ccccc1O` was tested, and the “activation” value was 0.0898% (inactive).
In the case of `N=c1nc(N2CCCCC2)cc(N)n1O`, the “activation” value is reported as 0.0893% [at 26.5 µM] (inactive).
For `CCS(=O)(=O)c1ccc(OC)c(C(=O)OC)c1`, the “activation” value was -0.317% [at 26.5 µM] (inactive).
For `CC(C)(O)C#CC(C)(C)O`, the “activation” value was -0.207% (inactive).
